{
  "source": "PubChem BioAssay (NCATS)",
  "note": "Values joined by “and” are separate entries in the source; they are usually repeats but may differ in a detail not shown here. Identical values can stand only once. Records with an inconclusive call do not appear. Unmarked numbers belong to inactive results. Active and inactive are the calls of the source. The call rests on the fitted dose curve; in most records, active means well fitted activation curve with a large enough effect; inconclusive means small, poorly fitted or top-dose-only effect; inactive means no such curve, though single readings can be large or run the other way. Potency means the concentration at half of the fitted maximal effect.",
  "data": [
    {"molecular_target": "Cellular tumor antigen p53 (Homo sapiens) (UniProt P04637)", "sequence (P04637 whole entry, looked up)": "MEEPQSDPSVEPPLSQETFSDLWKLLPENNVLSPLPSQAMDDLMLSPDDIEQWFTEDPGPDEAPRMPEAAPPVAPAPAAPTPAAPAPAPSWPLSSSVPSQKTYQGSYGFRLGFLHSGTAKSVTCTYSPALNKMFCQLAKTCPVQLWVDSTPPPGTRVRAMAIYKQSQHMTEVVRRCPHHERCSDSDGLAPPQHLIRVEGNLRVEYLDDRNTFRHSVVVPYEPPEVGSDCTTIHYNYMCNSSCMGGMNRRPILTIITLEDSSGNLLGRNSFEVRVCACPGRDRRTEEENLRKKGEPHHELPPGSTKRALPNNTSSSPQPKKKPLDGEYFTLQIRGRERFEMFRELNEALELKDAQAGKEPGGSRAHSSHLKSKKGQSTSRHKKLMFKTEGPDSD", "experiment": "Primary qHTS for small molecule compounds that upregulate eGFP-tagged delta133p53alpha (in N-terminal) cells. (AID 2060322); further: nearly all actives have a fitted effect of over 75% in size;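 on activation: cells pre-induced with doxycycline then dosed without doxycycline; series mostly up to about 56 µM; 0% = DMSO vehicle and 100% = reference activator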", "details": "NCI-H358 eGFP-delta133p53alpha fluorescence, 24 h; activation: active compounds read high", "source_text": "Assay Development and Screening Technology\nNational Center for Advancing Translational Sciences (NCATS),\nNational Institute of Health (NIH), Rockville, Maryland\nCellular senescence (CS) is one of the hallmarks of aging and age-related diseases. Senescent cells are characterized by an irreversible growth arrest, an increase in senescence-associated beta-galactosidase (SA-beta-gal) activity and p16INK4a expression, an activation of the DNA damage response pathways, and the emergence of a senescence-associated secretory phenotype (SASP).\nDelta133p53alpha, a human/primate-specific p53 protein isoform, delays or inhibits the induction of CS and SASP in various types of human cells, including progeria-derived fibroblasts, primary normal astrocytes, and CD8+ T lymphocytes. Induction of delta133p53alpha with small molecule compounds may provide therapeutic opportunities for inhibition of senescence/SASP-associated pathologies in progeria syndromes, astrocyte-mediated neuroprotection in neurodegenerative diseases, and possibly prevention and treatment of a wider range of senescence- and aging-associated diseases.\nHere we report the development and validation of a cell-based quantitative high throughput screening (qHTS) assay in 1,536-well format. This qHTS assay uses the NCI-H358 cell line with doxycycline-inducible expression of enhanced green fluorescent protein (eGFP)-tagged delta133p53alpha, which allows efficient and highly quantitative measurement of the protein levels.\nPROTOCOL TABLE (as described by Inglese J, Shamu CE and Guy RK. 2007)\nSEQUENCE No. (e.g., 1, 2, 3, etc.); […] (e.g., Cells, Incubation, Reagent, etc.); VALUE; DESCRIPTION.\n1; Cells; 4uL; 800 doxycycline treated cells / well in doxycycline-free media, 1536-well black, clear-bottom low base Aurora microplates.\n2; Compounds; 23 nL; Kalypsis pin tool (Wako) equipped with 1536-well pin heads, 5-azacytidine positive control.\n3; Incubation; 24 hr; 37C, 5% CO2; 95% relative humidity.\n4; Aspiration; 1x; BioTek EL406 washer dispenser (Agilent).\n5; Fixing; 3.5% paraformaldehyde, BioTek EL406 washer dispenser (Agilent).\n6; Washing; 1x PBS; BioTek EL406 washer dispenser (Agilent).\n7; Nuclei staining; 1:1000 dilution of Hoechst 33342 (Thermofisher), BioTek EL406 washer dispenser (Agilent).\n8; Incubation; 20 min; in the dark at room temperature.\n9; Washing; 2x, 1x PBS (ThermoFisher), BioTek EL406 washer dispenser (Agilent).\n10; Reagent; 10 uL; 1x PBS per well, sealed with clear adhesive tape.\nNOTES (numbers refer to sequence numbers above).\n1. NCI-H358 cells expressing eGFP-tagged delta133p53alpha were grown in T75 culture flasks and treated with doxycycline for 24h, at 10 ng/ml for eGFP-D133p53a cells (N-terminal cell) and 100 ng/ml for D133p53a-eGFP cells (C-terminal cells). Cells were trypsinized, counted using a Counted 3 Automated Cell Counter (Thermo Fisher), and diluted to a concentration of 200,000 cells/ml. A Multidrop Combi Reagent Dispenser (ThermoFisher) was used to dispense 800 cells/well in […] of doxycycline-free media, into 1536-well black/clear bottom low base plates (AuroraMicroplates).\n2. After plating cells, 23 nl of compound library, DMSO vehicle control or positive control (5-azacytidine) were transferred by Pin Tool (Wako). The plate map layout was the same for each plate: (column 1) non-doxycycline treated cells + DMSO vehicle control; (column 2) doxycycline treated cells + DMSO vehicle control baseline; (column 3) doxycycline treated cells + positive control 57.5 uM final concentration 5-azacytidine; (column 4) doxycycline treated cells + serial dilution of 5-azacytidine, 16-point 1:2 titration spanning 1.8 nM to […] final concentration; (columns 5-48) doxycycline treated cells + titration of library compounds.\n3. Cells were incubated at 37 °C, 5 % CO2, 95% RH with breathable metal lid for 24h.\n4-10. […] After two washes, 10 ul of 1X PBS (Thermo Fisher) was dispensed to each well. Clear adhesive plate seals (VWR) were applied and plates stored at 4 °C.\n11. […]", "values": [
      {"smiles": "C[C@H](NC(=O)Cc1cc(F)cc(F)c1)C(=O)N[C@@H]1N=C(c2ccccc2)c2ccccc2N(C)C1=O", "activation": "21%"},
      {"smiles": "Oc1ccc(Cl)cc1Cc1ccccc1", "Potency": "45.5 µM (active) and 24.6 µM (active)"},
      {"smiles": "C[CH2][Hg][S]c1ccccc1C(=O)O", "Potency": "3.89 µM (active)"},
      {"smiles": "CN1C(=O)CN=C(c2ccccc2)c2cc([N+](=O)[O-])ccc21", "activation": "-19.8%"},
      {"smiles": "CC(C(=O)c1ccccc1)N(C)C", "note": "(stereo not given)", "activation": "22.6%"},
      {"smiles": "Oc1ccc2c(c1)C13CCCC[C@H]1[C@@H](C2)N(CC1CCC1)CC3", "activation": "12.3%"},
      {"smiles": "COc1ccc2c3c4n(c2c1)[C@@H](C=C(C)C)OOC(C)(C)C[C@@H]4N1C(=O)[C@@H]2CCCN2C(=O)[C@]1(O)[C@H]3OCC=C(C)C", "activation": "15.3%"},
      {"smiles": "NC(=O)c1ccc(OCC(O)CN2CC=C(c3ccc(F)cc3)CC2)cc1", "note": "(stereo not given)", "activation": "5.52%"},
      {"smiles": "CO/C=C(/C(=O)OC)c1ccccc1Oc1cc(Oc2ccccc2C#N)ncn1", "activation": "-36.8%"},
      {"smiles": "C[C@]12CC[C@H]3[C@@H](CCC4=CC(=O)CC[C@@]43C)[C@@H]1CC[C@@H]2C(=O)O", "activation": "1.69%"},
      {"smiles": "CNC(=O)c1cc(C#N)cc(C)c1NC(=O)c1cc(Br)nn1-c1ncccc1Cl", "activation": "18.3%"},
      {"smiles": "Cn1cnc(CCN)c1", "activation": "-2.51%"},
      {"smiles": "CC(C)(C)CC(C)(C)c1ccc(O)cc1", "Potency": "28.2 µM (active) and 30.9 µM (active)"},
      {"smiles": "NNC(=O)c1nn(Cc2ccc(Cl)cc2Cl)c2ccccc12", "activation": "17%"},
      {"smiles": "C[N+](C)(C)CCOC(=O)CBr", "activation": "-13.1%"},
      {"smiles": "C[C@H](Cc1ccc2c(c1)OC(C(=O)O)(C(=O)O)O2)NC[C@H](O)c1cccc(Cl)c1", "activation": "-6.85%"},
      {"smiles": "CCN1C[C@]2(COC)[C@H](O)C[C@H](OC)[C@]34[C@@H]5C[C@]6(O)[C@H](OC(=O)c7ccccc7)[C@@H]5[C@@](O)([C@H]([C@H](OC)[C@H]23)[C@@H]14)[C@@H](O)[C@@H]6OC", "activation": "10.3%"},
      {"smiles": "C/C=C(\\C)C(=O)OC1C2C3(C)CCC(OC4CC(OC)C(OC5OC(C)C(O)C(OC)C5O)C(C)O4)CC3CCC23OC32CCC(C(C)=O)C2(C)C1OC(=O)/C(C)=C/C", "note": "(stereo not given)", "activation": "12.5%"},
      {"smiles": "CC(N[C@H]1C[C@H]1c1ccccc1)c1ccc2c(c1)OCCO2", "note": "(stereo not given in full)", "activation": "-13.9% and -18.6%"},
      {"smiles": "CCOP(=S)(OCC)O/N=C(\\C#N)c1ccccc1", "activation": "-18.6%"},
      {"smiles": "CN1CCc2cc3c(cc2[C@H]1[C@@H]1OC(=O)c2c1ccc1c2OCO1)OCO3", "activation": "-11%"},
      {"smiles": "N#CC(C#N)=Cc1ccc(O)c(O)c1", "activation": "23.2% and -8.42%"},
      {"smiles": "O=[N+]([O-])c1cc([N+](=O)[O-])c2ccccc2c1", "activation": "-5.02%"},
      {"smiles": "CN1CCC(c2c[nH]c3ccc(O)cc23)CC1", "activation": "-20.9%"},
      {"smiles": "CCN(CC)CCN1C(=O)CN=C(c2ccccc2F)c2cc(Cl)ccc21", "activation": "11.9%"},
      {"smiles": "CC(=O)[O][Hg][c]1ccccc1", "Potency": "8.71 µM (active)"},
      {"smiles": "CN1C(=O)[C@]23CC4C(C)(C)[C@@]5(C[C@@]41CN2CC[C@@]3(C)O)C(=O)Nc1c5ccc2c1OC=CC(C)(C)O2", "note": "(stereo not given in full)", "activation": "-19.1%"},
      {"smiles": "CC(C)(C)NCC(O)c1cc(Cl)c(N)c(Cl)c1", "note": "(stereo not given)", "activation": "-6.21%"},
      {"smiles": "O=C(NC(=O)c1c(F)cccc1F)Nc1cc(Cl)c(OC(F)(F)C(F)C(F)(F)F)cc1Cl", "note": "(stereo not given)", "activation": "-13.4%"},
      {"smiles": "CCC(=O)CCCCC[C@@H]1NC(=O)[C@H]2CCCCN2C(=O)[C@H]([C@@H](C)CC)NC(=O)[C@H](Cc2cn(OC)c3ccccc23)NC1=O", "activation": "-11.2%"},
      {"smiles": "CC(C)(C)C(O)C(Oc1ccc(Cl)cc1)n1cncn1", "note": "(stereo not given)", "activation": "10.7%"},
      {"smiles": "[Cl-].[Cl][Pt].[NH2-].[NH2-].c1ccncc1", "activation": "-12%"},
      {"smiles": "Oc1ccc(Cl)cc1", "activation": "-7.34%"},
      {"smiles": "C[N+](C)(C)CCOC(=O)C(O)(c1ccccc1)c1ccccc1", "activation": "16.4%"},
      {"smiles": "C#CC(O)(C=CCl)CC", "note": "(stereo not given)", "activation": "19.8%"},
      {"smiles": "CCCCC1C(=O)NC(=O)N(C2CCCCC2)C1=O", "note": "(stereo not given)", "activation": "17%"},
      {"smiles": "CCC(C)(O)C1(C(=O)O)COC(=O)C1", "note": "(stereo not given)", "activation": "6.25%"},
      {"smiles": "COC(=O)CC1CC2(C(=O)c3c(O)cccc3C2(O)C(=O)OC)C(C)O1", "note": "(stereo not given)", "activation": "8.4%"},
      {"smiles": "C=C1C(=O)OC2/C=C(\\COO)CC/C=C(\\COC(C)=O)CC(OC(=O)C(C)CC)C12", "note": "(stereo not given)", "Potency": "9.28 µM (active)"},
      {"smiles": "c1cc2c(c(N3CCNCC3)c1)OCCO2", "activation": "-12.6%"}
    ]}
  ]
}
